Screening data as filed in PubChem.
This is a sample that favours compounds with a hit; in the whole collection about 4.7% have one here.
D1 potentiator – human D1 dopamine receptor positive modulation; 360,000 tested, 0.036% active; HEK293 TREx D1 cells, calcium flux, dopamine EC20 potentiation; potentiation, % at 10 µM; AID 504651; in the data active = potentiation above about 30%; also: 0% is about no effect
TRHR agonist-1 – agonists of human TRH receptor | 360,000 tested, 0.18% active | AID 493084 | P34981 | activation, % at 2 µM | TRHR cells, calcium flux fluo-8, FDSS agonist mode; in the data active = activation above about 30%; also: 0% is about no effect
Target sequence (P34981 whole entry, looked up): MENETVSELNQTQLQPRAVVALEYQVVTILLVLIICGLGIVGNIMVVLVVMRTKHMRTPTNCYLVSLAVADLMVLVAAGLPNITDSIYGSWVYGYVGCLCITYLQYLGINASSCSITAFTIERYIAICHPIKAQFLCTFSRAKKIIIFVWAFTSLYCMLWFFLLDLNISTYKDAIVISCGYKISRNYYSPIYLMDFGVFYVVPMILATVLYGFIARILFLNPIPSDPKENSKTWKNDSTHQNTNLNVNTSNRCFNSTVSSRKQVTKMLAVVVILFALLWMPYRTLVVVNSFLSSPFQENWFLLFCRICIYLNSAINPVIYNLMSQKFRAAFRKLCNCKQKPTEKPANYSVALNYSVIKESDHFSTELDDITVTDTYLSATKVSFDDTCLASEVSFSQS
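Steps: seed TRHR cells overnight; add fluo-8 no-wash Ca dye, RT 30 min–1.5 h; record 10 s baseline; pin-transfer compounds; monitor fluorescence 1 cycle/s for the agonist window. Calcium increases flag candidate agonists.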
D1 antagonist – antagonists of human D1 dopamine receptor; P21728; HEK293 TREx D1 cells, calcium flux, dopamine EC80; hits give low values; activity change, negative = inhibition, % at 10 µM; 360,000 tested, 3.2% active; AID 504652; in the data active = activity change below about -30%; also: % is scaled to controls: 0 for no effect and ±100 for the full control effect
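Using tetracycline-induced force-coupled D1 Hek293 cells and a calcium dye, signals were followed for 180 s after compound, then for 180 s after EC80 dopamine, to detect inhibitors.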
TRHR enhancer-1 – allosterically enhances the human TRH receptor; P34981; TRHR cells, fluo-8 calcium fluorescence, EC20 TRH enhancement; enhancement, % at 2 µM; 360,000 tested, 0.66% active; AID 493056; in the data active = enhancement above about 30%; also: 0% is about no effect
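Enhancer read-out: after compound pinning and an initial kinetic agonist-mode read, an EC20 of TRH (10 nM final) was injected and fluo-8 calcium signal (Ex 480/Em 530) followed at 1 s/cycle for 100 cycles in TRHR-expressing cells.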
D1 ag – human D1 receptor agonism. P21728. HEK293 T-REx D1 cells, calcium flux, agonist mode. activation, % at 2 µM. 360,000 tested, 1% active; in the data active = activation above about 30%; also: 0% is about no effect
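Inducible HEK293 T-REx D1 cells, force-coupled to calcium signalling, were plated at 4000 cells/well with tetracycline and held overnight at 30 C. After no-wash calcium dye loading, compound-evoked calcium rise over 180 s flagged agonists.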
TRHR enhancer-2 – confirmation of human TRH receptor allosteric enhancers | shares compounds with TRHR enhancer-1 | TRH receptor cell assay, enhancer confirmation qHTS | activity change, negative = inhibition, % at 46.1 µM | 970 tested, under 10 active | AID 493076;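 also: compound effect scored on response to added TRH at EC20 of 10 nM; 0% is about no effect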
TRHR agonist-2 – human TRH receptor agonism confirmation; Potency, µM (titrated, usually from 46.1 µM), for inactives: top-dose activation, most hits filed as activators; 970 tested, 8% active; shares compounds with TRHR enhancer-1; TRHR-expressing cells, agonist activation read-out; also: potency is read from the fitted curve at half-maximal effect; 0% is about no effect; nearly all actives have a fitted effect of over 75% in size
The depositor's hits bear a star; u = inconclusive; x = no result shown. Unless noted, calls follow the shape of the dose curve; as a rule, active = well fitted curve in the direction sought with a large enough effect; inconclusive = small, poorly fitted or top-dose-only effect, or another doubt; inactive = no such curve, though single readings can be large; an effect the other way counts as inactive or inconclusive.

SMILES | D1 potentiator | TRHR agonist-1 | D1 antagonist | TRHR enhancer-1 | D1 ag | TRHR enhancer-2 | TRHR agonist-2
CN(C)CCCNC1=CC(=O)CC(c2ccccc2)C1 (stereo not given) | -0.6 | -0.1 | -0.5 | 55.8* | -1.3 | 11.7 | -0.6%
COc1ccccc1NC(=O)CN1C(=O)C(c2ccc(F)cc2)=NC1(C)C | -4.0 | -0.1 | -14.0 | 6.6 | 0.3 | x | x
NS(=O)(=O)c1ccc(NC(=O)CSC2CCCCC2)cc1 | 0.1 | -0.2 | -15.3 | 45.1* | 1.1 | -1.3 | 0.4%
CCC(=O)Nc1ccc(S(=O)(=O)N2CCCCC2)cc1OC | 0.5 | 1.3 | -3.9 | 44.3* | 1.6 | -7.2 | -0.6%
Cc1ccc(-n2nnc(-c3nsc(NC(=O)c4ccccc4C)n3)c2C)cc1Cl | -2.6 | -0.7 | -3.7 | 7.0 | 2.7 | x | x
COc1ccc(C2/C(=C(\O)c3ccc4c(c3)OCCO4)C(=O)C(=O)N2c2nc(C)c(C(C)=O)s2)cc1 (stereo not given) | -6.8 | 0.2 | -14.4 | 41.1* | 1.8 | 2.2 | 2.0%
CCCC(=O)O[C@]1(C(=O)COC(C)=O)CC[C@H]2[C@@H]3C[C@H](F)C4=CC(=O)C=C[C@]4(C)[C@@]3(F)[C@@H](O)C[C@@]21C | 3.9 | 1.3 | 12.1 | 2.6 | 2.3 | x | x
CCN1C(=O)/C(=C/N2CCc3ccccc32)SC1=S | 0.1 | 0.9 | -19.2 | 1.3 | 2.0 | x | x
COc1ccc(S(=O)(=O)N2CCN(c3ccc4nnc(-c5ccccc5)n4n3)CC2)cc1 | 0.4 | -0.4 | -4.3 | 47.6* | 0.8 | 3.5 | -0.7%
CCOC(=O)C1=C(O)/C(=C/c2cc(OC)c(O)c(OC)c2)SC1=Nc1ccc(OC)cc1 | -13.6 | 27.4 | -63.6* | 8.2 | 17.1 | -0.7 | u
CCN(CC)c1ccc(/C=c2\sc3nc4ccccc4n3c2=O)c(O)c1 | -0.1 | 26.3 | -38.3* | -1.9 | 179.2* | 2.3 | 20.6µM*
CSCCCNC(=S)Nc1ccc(N2CCOCC2)cc1 | -0.8 | 0.1 | 18.8 | 43.3* | 4.4 | -2.7 | 1.4%
Cc1cccc(C(=O)Oc2ccccc2C(=O)N2CCOCC2)c1 | 0.1 | 0.0 | 5.8 | 51.9* | 3.8 | -1.1 | 1.4%
COc1cc(/C=C(\C#N)C(=O)NCCc2ccccc2)cc(OC)c1O | 2.3 | 56.0* | 15.9 | 11.7 | 72.7* | 6.8 | 20.6µM*
O=C(CNC(=O)c1ccc(F)cc1)c1ccc(Cl)cc1 | -6.8 | -0.8 | -32.8* | 43.4* | 14.5 | -6.8 | -0.3%
COC(=O)c1cccc(Nc2c(-c3cc(Br)ccc3O)nc3nc[nH]n23)c1 | 0.2 | -0.8 | -8.6 | 11.4 | -0.3 | x | x
CSc1ccc(-c2nnc(NC(=O)c3ccc4c(c3)OCCO4)o2)cc1 | -1.6 | -0.2 | -7.5 | 3.7 | 3.1 | x | x
CCN1CCN(c2cc(C)c3cc(NC(=O)/C=C/c4ccc(OCCC(C)C)cc4)ccc3n2)CC1 | 0.1 | 0.0 | -9.1 | 2.9 | 0.2 | x | x
CCOCCCNC(=O)CN1C(=O)CCn2nc(-c3cccn3C)cc21 | -2.4 | 0.7 | -18.8 | -0.8 | -1.1 | x | x
COc1ccc(C(=O)Nc2ccccc2C(=O)NC(C(=O)NCc2ccco2)C(C)C)cc1 (stereo not given) | -2.0 | -0.2 | -11.6 | 48.2* | 1.1 | -0.5 | -0.5%
O=C(CSc1ccc(-c2ccc(F)cc2)nn1)N1CCOCC1 | 4.2 | 0.0 | 0.4 | 49.7* | 5.8 | -5.1 | 1.0%
Cc1oc2c(cc(NS(=O)(=O)c3ccc(Cl)cc3)c3ccccc32)c1C(=O)O | 0.1 | 1.2 | 3.7 | -4.4 | 3.1 | x | x
O=C(Nn1cnnc1)c1cccc(S(=O)(=O)N2CCOCC2)c1 | 0.1 | 102.1* | 1.2 | 5.0 | 6.8 | 4.7 | -0.7%
COc1cc(OC)cc(C(=O)Nc2cccnc2)c1 | 6.0 | -0.2 | 13.3 | 50.3* | 0.9 | -1.2 | 3.4%
CC1(C)Cc2c(sc(NC(=O)c3ccc4ncsc4c3)c2C(N)=O)C(C)(C)N1 | -0.1 | -0.5 | 1.4 | 43.6* | 1.6 | 9.4 | -0.3%
Cc1ccc(NC(=O)Cn2c(=O)n(Cc3ccccc3)c(=O)c3c2c2cc(C)ccc2n3C)cc1 | -2.9 | 0.4 | 8.6 | 14.7 | 1.5 | x | x
COc1ccc(C(C)(C)C)cc1NC(=O)COC(=O)c1ncc(Cl)c(Cl)c1Cl | 13.1 | 0.9 | 3.8 | -2.3 | 22.9 | x | x
